Shiga toxin inh: A qHTS for Small Molecule Inhibitors of Shiga Toxin; Vero cells, Shiga toxin protein synthesis inhibition reporter; 290,000 tested, 9.2% active; inhibition, % at 38.7 µM; AID 2315, 2010; in the data active means inhibition mostly above about 28%, no sharp cut-off; inactive means mostly below about 43%
Pf growth 48h: Primary qHTS for delayed death inhibitors of the malarial parasite plastid, 48 hour incubation; AID 504832, 2011; 310,000 tested, 5.9% active; Potency, µM (top dose mostly 28.7 µM), most hits filed as inhibitors; P. falciparum luciferase growth in erythrocytes, 48 h
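Luciferase-expressing P. falciparum in infected erythrocytes (2% hematocrit, 0.1% parasitemia final) in RPMI 1640/0.5% Albumax were exposed to compound for 48 hours at 37 C, 5% CO2; growth read as luminescence.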
Pf growth 96h: Primary qHTS for delayed death inhibitors of the malarial parasite plastid, 96 hour incubation. 320,000 tested, 6.9% active. P. falciparum luciferase reporter growth, 96 h. Potency, µM (titrated, usually from 28.7 µM), most hits filed as inhibitors
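Luminescence readout: decreased luciferase signal marks inhibited growth of reporter-expressing P. falciparum in infected red cells (2% hematocrit, 0.05% parasitemia final), exposed to compound two generations (96 h, 37 C, 5% CO2).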
CHX counter: Cycloheximide Counterscreen for Small Molecule Inhibitors of Shiga Toxin. max response, %. 300,000 tested, 12% active. cell reporter, cycloheximide protein synthesis inhibition counterscreen. AID 2314, 2010; in the data active means max response mostly above about 13%, no sharp cut-off; inactive means mostly below about 14%; further: read at 38.3 µM for the half of the compounds with a filed dose
NS1 function inh: qHTS Assay for Inhibitors of Influenza NS1 Protein Function; Potency, µM (doses to about 46.1 µM); 270,000 tested, 0.4% active; AID 2326, 2010; calls by dose curve; further: actives are rising curves; nearly all actives have a fitted effect of over 50% in size
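Read-out: OD600 growth recovery of NS1-expressing budding yeast. Cells grown overnight at 30C in -URA glucose medium, washed, resuspended and diluted 1:100 in 2% galactose assay medium, pH 6.0. Same strain lacking NS1 served as positive control.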
FBPA Giardia inh: qHTS Assay for Inhibitors of Fructose-1,6-bisphosphate Aldolase from Giardia Lamblia. purified Giardia FBPA. Potency, µM (titrated, usually from 59.6 µM), usual class: inhibitors. 290,000 tested, 0.71% active. AID 2451, 2010. A8B2U2; further: nearly all actives have a fitted effect of over 55% in size
Target sequence (A8B2U2 whole entry, looked up): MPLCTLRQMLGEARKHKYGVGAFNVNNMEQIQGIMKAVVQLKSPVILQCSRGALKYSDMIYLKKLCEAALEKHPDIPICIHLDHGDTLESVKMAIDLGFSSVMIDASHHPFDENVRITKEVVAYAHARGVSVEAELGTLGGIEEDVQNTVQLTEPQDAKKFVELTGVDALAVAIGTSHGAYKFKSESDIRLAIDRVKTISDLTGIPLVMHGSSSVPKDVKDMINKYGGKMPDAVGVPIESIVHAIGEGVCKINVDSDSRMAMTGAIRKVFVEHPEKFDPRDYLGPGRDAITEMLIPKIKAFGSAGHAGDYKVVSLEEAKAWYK
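Giardia FBPA (40 nM reagent) was preincubated 10 min at RT with compound (up to 57.5 uM final), then substrate plus GAPDH/TPI/NAD/arsenate coupling system with diaphorase/resazurin was added; resorufin fluorescence (525/598 nm) was read after 20 min.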
Hits are given with their value; 0 = inactive; ? = inconclusive; - = no result given; [ ] = dose if it differs, or a comment. In the library only some 21% were active in any assay of this set; here they are far more common. Unless noted, the call rests on the fitted dose curve; in most records, active means well fitted curve in the direction sought with a large enough effect; inconclusive means small, poorly fitted or top-dose-only effect, or another doubt; inactive means no such curve, though single readings can be large; an effect the other way counts as inactive or inconclusive.

SMILES	Shiga toxin inh	Pf growth 48h	Pf growth 96h	CHX counter	NS1 function inh	FBPA Giardia inh
COc1cc(-c2cc3nc(C)c(C)c(=O)n3[nH]2)cc(OC)c1OC	0	10µM	0	0	0	0
Cc1cc(C)c(C)c(OCCN2CC(C)OC(C)C2)c1 (centres undefined)	-	0	0	0	0	?
COc1ccc(-c2nc3ccc(C)cc3c(=O)o2)cc1OC	-	0	?	0	0	0
CCN(CC)CCN1c2ccccc2Sc2ccccc21	0	?	0	0	0	-
CCN(CC)CCN1C(=O)c2oc3ccccc3c(=O)c2C1c1ccc(C)cc1 (centres undefined)	0	3.29µM	2.62µM	0	0	0
CCOc1cc(/C=C(\C#N)C(=O)Nc2cccc(C(=O)O)c2)cc(Br)c1OC(=O)c1ccc(OC)cc1	30.9	0	0	0	0	0
Cc1cccc(-n2cc(CN3CCCN(C=O)CC3)c(-c3cccc(F)c3)n2)c1	52	?	0	24	0	0
CCCOc1ccc(/C(O)=C2/C(=O)C(=O)N(CCN(C)C)C2c2ccco2)cc1 (centres undefined)	73.8	0	?	36.8	0	0
CCc1ccc2c(c1)N(C[C@H](C)CN(C)C)c1ccccc1S2	-	17µM	15µM	-	0	-
COc1cc(/C=N/N(C)C)ccc1OC(=O)c1ccco1	0	0	0	0	-	0
O=C(Nc1ccc(F)cc1)c1ccc2ncsc2c1	90.8	0	0	59.4	0	0
Cc1cc(NC(=O)Cc2cccs2)no1	0	0	?	0	?	0
COC(=O)c1cccc(Cn2nnc3ccccc3c2=O)c1	0	0	-	0	0	0
CN(CC(=O)Nc1ccc(Cl)c(Cl)c1)C(=O)C1CCCC1	-	?	5.2µM	-	-	-
Cc1ccccc1OCC(=O)Nc1ccc(N2CCOCC2)cc1N1CCOCC1	-	9.28µM	?	-	-	-
CCc1c(C)sc(NC(=O)c2cccs2)c1C#N	77	0	0	53	0	?
COc1ccc(OCc2cc(C(=O)N3CCCC(O)C3)no2)c2ccccc12 (centres undefined)	122	0	?	55	0	-
Cc1ccc(-c2nnc3sc(CCc4ccccc4)nn23)cc1	47.5	?	0	18.7	0	0
COc1ccc(Oc2ncnc3sccc23)cc1	66	0	0	42	-	0
COc1ccc(N(C(C)C(=O)NN=C2CCCC2)S(C)(=O)=O)cc1 (centres undefined)	0	0	1.9µM	0	-	0
O=C1CC(N(CCc2ccccc2)C(=S)Nc2ccccc2)C(=O)N1c1ccc(Br)cc1 (centres undefined)	0	?	?	0	?	0
Cc1cc(C)nc(Sc2ccc(/C=C(\C#N)C(=O)Nc3ccccc3)o2)n1	0	0	-	0	0	0
c1nc(Nc2ccc(N3CCOCC3)cc2)c2ccsc2n1	69	0	0	50	0	0
Cc1cc(C(=O)Nc2nc(-c3ccccn3)cs2)ccc1[N+](=O)[O-]	0	9.28µM	?	28.4	0	?
COc1ccc(/C=N/N=C2\SCC(=O)N2c2c(C)n(C)n(-c3ccccc3)c2=O)cc1OC	0	13.1µM	?	0	?	0
SMILES	Shiga toxin inh	Pf growth 48h	Pf growth 96h	CHX counter	NS1 function inh	FBPA Giardia inh
Cc1cccc(-c2nc(N)nc(N)n2)c1	0	0	0	33.8	0	0
Cc1cc(C)nc(N/N=C/c2cccc([N+](=O)[O-])c2)n1	0	0	0	0	0	?
CCCCCC(O)/C=C/C=O (centres undefined)	-	-	-	-	-	0
c1ccc(-c2noc(CN3CCN(C(c4ccccc4)c4ccccc4)CC3)n2)cc1	0	?	0	0	0	0
O=S(=O)(c1ccc2nc(-c3ccccc3)[nH]c2c1)N1CCN(c2ccc(Cl)cc2)CC1	0	11.7µM	?	0	0	0
O=C(CN1CCN(S(=O)(=O)c2ccc(Cl)c(Cl)c2)CC1)N1CCCC1	-	0	?	-	-	-
CC1=C(C(=O)OCC2CCCO2)C(c2ccccc2OC(C)C)C2=C(CC(c3ccco3)CC2=O)N1 (centres undefined)	0	3.29µM	0	0	?	0
COc1ccc(CN=C2Nc3ccccc3CS2)cc1	0	0	0	30	0	0
COc1cc([N+](=O)[O-])ccc1NC(=O)C[n+]1cccc(C)c1	0	0	?	0	0	0
Cc1cc(NC(=O)c2ccc([N+](=O)[O-])cc2)n(C)n1	0	0	0	0	0	0
CCc1ccc(NC(=O)c2cnn(-c3ccccc3)c2C2CCNCC2)cc1	0	?	0	0	-	0
Cc1nc2ccc(NC(=O)N3CCCCC3)cc2s1	40.8	0	-	28.1	0[9.22 µM]	0
Cc1cccc(C)c1N(CC(=O)Nc1cc(Cl)ccc1Oc1ccccc1)S(C)(=O)=O	0	10.4µM	?	0	0	0
O=C(CCN1C(=O)/C(=C/c2ccccc2F)SC1=S)N[C@@H](CO)Cc1ccccc1	0	0	?	0	0	-
CS(=O)(=O)c1ccc(Cl)c(C(=O)OCC(=O)NC2CCCCCCC2)c1	-	0	0	-	-	-
COC(=O)N1CCC[C@@]2(CCN(C(=O)Nc3cccc(F)c3)C2)C1	-	-	-	-	-	0
O=C(CSc1nc(=O)[nH]c2c1CCCC2)Nc1ccc(F)cc1F	-	?	0	-	-	-
COC(=O)N/N=C/c1cn(CCCOc2ccccc2)c2ccccc12	72	0	0	40	0	0
CCCCC(=O)Nc1nnc(/C=C/c2ccc(OC)cc2)s1	0	0	0	0	0	0
Cc1cccc(N(Cc2ccccc2)C(=O)CSC(C)C(=O)Nc2cc(C)on2)c1 (centres undefined)	-	?	10µM	-	-	-
CCN(CC)S(=O)(=O)c1cccc(-c2nnc(SCc3nc4ccccc4s3)o2)c1	0	-	?	23	0	0
CCN(CC(=O)Nc1ccccc1C(F)(F)F)C(=O)C1CCC1	-	0	0	-	-	-
CCOc1ccccc1NC(=O)CN1CCCCCC1	0	0	0	0	0	?
CC(C)(C)c1ccc([C@@H](O)CCCN2CCC(C(O)(c3ccccc3)c3ccccc3)CC2)cc1	-	-	-	-	-	0
O=C(C1CC1)N1CCc2cc(Br)cc(S(=O)(=O)N3CCCCCC3)c21	0	1.65µM	-	0	0	0
SMILES	Shiga toxin inh	Pf growth 48h	Pf growth 96h	CHX counter	NS1 function inh	FBPA Giardia inh
COc1cccc(NC(=O)[C@H](Cc2ccccc2)NC(=O)[C@@H]2Cc3ccccc3CN2)c1	0	?	0	26	0	0
CCC1(c2ccccc2)NC(=O)N(CC(=O)Nc2ccc3c(C)cc(=O)oc3c2)C1=O (centres undefined)	-	?	0	-	-	-
CCC(CC)C(=O)Nc1nnc(-c2cccs2)s1	0	0	0	21.2	0	0
Cc1onc(-c2c(F)cccc2Cl)c1C(=O)Nc1cccc(S(=O)(=O)NCc2ccco2)c1	59	0	?	38	-	0
COc1ccc(NC(=O)c2ccco2)c(NC(=O)c2ccc([N+](=O)[O-])cc2)c1	0	0	0	0	0	0
CCC(=O)Nc1ccc2c(c1)N(C(C)=O)c1ccccc1CC2	0	0	?	0	0	0
O=C(Nc1ccccc1)C1CC2CCC1C2 (centres undefined)	0	0	0	0	0	0

Screening data as filed in PubChem.
